High-throughput results deposited in PubChem by Broad Institute.
Shown are actives, neighbours in structure and some others; about 2.5% of the full set was active somewhere.
NSD2 inh – NSD2 histone methyltransferase inhibitors, primary screen, biochemical, AlphaScreen, single concentration, set 2 | Histone-lysine N-methyltransferase NSD2 (Homo sapiens), O96028 | AID 743445, 2014 | 0.54% of 310,000 active | NSD2 peptide methylation, 120 min | inhibition, % at 12.5 µM; in the data active = inhibition above about 50%
RAD52 anneal inh – RAD52 DNA annealing inhibitors, primary screen, biochemical, FRET, single point, set 2; 0.46% of 360,000 active; DNA repair protein RAD52 homolog (Homo sapiens), P43351; AID 651710, 2012; inhibition, % at 18.7 µM; recombinant RAD52 DNA annealing, FRET fluorescence;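 active = every replicate showing at least 50% inhibition; inconclusive = mean inhibition at least 50% but not in every replicate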
MLL AF4-AF9 inh – inhibitors of AF4 peptide binding to AF9, primary screen, biochemical, AlphaScreen, biotin-AF4 peptide, FLAG-AF9, single point; inhibition, % at 10 µM; 0.47% of 350,000 active;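 active = every replicate reaching a set inhibition limit, whatever the replicate mean, cut at about 25% in these data; inconclusive = mean inhibition reaches that limit but some replicates miss it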;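 note: 0% = plate neutral control median and 100% = total signal loss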
Target sequence (P42568 whole entry, looked up): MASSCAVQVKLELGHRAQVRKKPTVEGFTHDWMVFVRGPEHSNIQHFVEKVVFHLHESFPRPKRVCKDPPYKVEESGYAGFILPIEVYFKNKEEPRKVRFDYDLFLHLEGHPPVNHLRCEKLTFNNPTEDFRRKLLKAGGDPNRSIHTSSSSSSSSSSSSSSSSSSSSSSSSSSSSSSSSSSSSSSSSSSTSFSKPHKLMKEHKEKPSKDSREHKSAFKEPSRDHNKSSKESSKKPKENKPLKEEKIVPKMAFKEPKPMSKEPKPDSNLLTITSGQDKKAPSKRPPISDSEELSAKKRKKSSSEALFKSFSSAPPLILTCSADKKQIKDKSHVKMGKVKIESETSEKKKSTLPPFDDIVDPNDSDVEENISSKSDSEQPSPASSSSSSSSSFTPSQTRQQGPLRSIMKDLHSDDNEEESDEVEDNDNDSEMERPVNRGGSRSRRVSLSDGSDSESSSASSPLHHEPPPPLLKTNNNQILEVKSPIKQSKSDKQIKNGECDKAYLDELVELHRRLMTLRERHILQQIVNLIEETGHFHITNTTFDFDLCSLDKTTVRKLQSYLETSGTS
CASP6 VEID inh – human caspase-6 inhibitors, primary screen, biochemical, VEID-R110 fluorescence, single point, set 2. inhibition, % at 12.5 µM. 0.53% of 350,000 active. AID 686996, 2013. purified caspase-6, Z-VEID-R110 cleavage fluorescence;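 active = mean inhibition across replicates at least about 35%, with every replicate also reaching that limit, limit read from the data; inconclusive = only one of the two criteria met; inactive = neither criterion met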;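 note: 0% = median of neutral control wells and 100% = no fluorescence left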
rRNA inh HTS – reduced GFP signal of wild-type E. coli, primary screen, bacterial rRNA inhibitor project, GFP/RFP fluorescence, OD600, single point; E. coli WT GFP vs humanized-ribosome RFP mutants, 24 h; hits give low values; DMSO median 0, no signal -100; GFP signal change (wild-type ribosome), % (concentration not given with the values); 1.6% of 350,000 active; AID 720706, 2013;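 active = significant combined selectivity score with lowered wild-type GFP, culture density cut under 30%, mutant RFP and density less affected; inactive = any of these conditions unmet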
RAD52 DNA ctr – DNA-binding compounds via dye displacement, dose response, artefact control for RAD52 inhibitor project, biochemical, fluorescence polarization, cherry-pick. shares compounds with RAD52 anneal inh. Salmon sperm DNA/acridine orange FP displacement. AC50, µM. 8% of 1,000 active. AID 652128, 2013;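 active = fitted half-maximal concentration for signal loss at or below twice the highest dose tested, in every separate run, actives reach about 64 µM in these data; inconclusive = runs disagree, or flat partial signal loss, or poor fit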
* = called active by the depositor; i = inactive; ? = inconclusive; nt = no result shown; ! = not active in a repeat.

SMILES	NSD2 inh	RAD52 anneal inh	MLL AF4-AF9 inh	CASP6 VEID inh	rRNA inh HTS	RAD52 DNA ctr
Cc1ccc(C(=O)N/C(=C\c2ccc(-c3cccc([N+](=O)[O-])c3)o2)C(=O)NCCCN(C)C)cc1	12.5	66.9*	13.4	-12.9	-29.2*	i
CCn1cc(C(=O)NN)c(=O)c2cc(F)c(N3CCN(C)CC3)cc21	3.8	97.1*	2.8	-51.2	-30.2	i
CN(C)CC/C=C1\c2ccccc2Sc2cc(F)c(Cl)cc21	15.3	63.1*	27.8*	-7.6	-48.2	i
CCOc1ccc(CCNC(=O)c2ccc(CS(=O)Cc3cccc(Cl)c3)o2)cc1 (centres undefined)	1.8	-7.3	-1.6	-3.4	-41.7	nt
CCN1CCN(Cc2ccc(C(=O)Nc3ccc(C)c(NCc4cnc(NC(=O)OC)cn4)c3)cc2C(F)(F)F)CC1	nt	96.5*!	19.5	-30.8	-16.8*!	i
COc1cc2cc(-c3ccc(OC)c(OC)c3C)nc(N)c2cc1OC	7.5	61.1*	12.7	-2.9	-18.2	i
N#C/C(=C\c1ccc2c(c1)OCO2)C(N)=S	-2.0	-6.7	-10.7	-1.0	1.8	nt
CCC(C)[C@H](N)c1cn([C@@H](Cc2cc3ccccc3[nH]2)C(=O)N2CCNCC2)nn1 (some centres undefined)	nt	95.9*	29.9*	-94.8	0.4	i
CCN(CC)CCCN(C(=O)c1ccco1)c1nc(-c2ccc(Cl)cc2)cs1	24.3	78.9*	25.6*	0.4	-38.1	i
CCc1nc2ccc(C(=O)Nc3cc(-c4ccccc4)ccc3OC)cn2c1N(CCN(C)C)CC1CC1	8.7	62.5*	29.8*	-14.1	-57.6	i
OCCCCNCc1ccc(OCc2ccc(Cl)cc2Cl)cc1	5.4	65.6*	-7.0	-28.8	4.0	i
CCN(CC)CCNC(=O)CCc1c(C)nc2c(c(C)nn2-c2ccc(C)c(C)c2)c1C	11.0	6.5	6.7	-23.9	-2.7	i
C[C@H](CO)N1C[C@H](C)[C@@H](CN(C)Cc2ccccc2)OCCCC[C@H](C)Oc2ccc(NS(=O)(=O)c3ccc(Cl)cc3)cc2C1=O	nt	35.2	4.1	-0.4	-2.3	nt
C[C@@H]1CN([C@H](C)CO)C(=O)c2cccc(NC(=O)Nc3ccc(C(F)(F)F)cc3)c2O[C@H]1CN(C)S(=O)(=O)c1ccccc1	nt	nt	nt	nt	-2.6	nt
Cc1cccc(-c2cc(N3CCCN(C)CC3)n3nccc3n2)c1	26.2	102.8*	30.0*	-45.1	5.1	i
COc1ccc(C)c2sc(N(CCN(C)C)C(=O)c3ccc4ccccc4c3)nc12	2.4	73.2*	29.0*	-22.7	-9.5	i
CN1CCCN(c2cc(-c3ccc4ccccc4c3)nc3ccnn23)CC1	nt	104.3*	9.2	-54.8	10.9	i
O=C(CN1CCOCC1)N[C@@H]1CC[C@H](CCNC(=O)C2CCCCC2)O[C@@H]1CO	nt	-5.7	-2.1	-0.3	-0.4	nt
COCC(=O)Nc1ccc2c(c1)[C@H]1C[C@@H](CC(=O)NCc3cc(F)ccc3F)O[C@@H](CO)[C@H]1O2	nt	nt	nt	nt	-1.2	nt
Cc1cc2[nH]c3c(c[n+](C)c4ccccc34)c2cc1C	14.8	104.3*	17.8	-43.9	-52.0	8.46µM*
CN(C)CC/C=C1\c2cc(Cl)ccc2Sc2cc(F)c(F)cc21	34.5	62.0*	30.8*	-7.2	-48.1	i
Cc1ccc(S(=O)(=O)Nc2ccc3c(c2)CC(=O)N([C@@H](C)CO)C[C@H](C)[C@H](CN(C)CC2CC2)O3)cc1	nt	9.6	-0.2	-6.4	1.3	nt
COc1ccc(NC(=O)O[C@@H](C)[C@@H]2CN3CCc4c([nH]c5ccc(-c6ccc(OC)cc6)cc45)[C@@H]3C[C@@H]2N(C)C(=O)Nc2ccc(OC)cc2)cc1	nt	53.0*	1.7	-2.9	-26.6*	i
CCN(CC)C(=O)c1[nH]cnc1C(=O)Nc1cccc(C)c1	nt	3.3	2.4	8.8	-3.4	nt
COc1cccc(CNC(=O)C[C@@H]2C=C[C@H](NC(=O)C3CC3)[C@@H](CO)O2)c1	nt	-3.8	-0.3	4.8	-1.0	nt
SMILES	NSD2 inh	RAD52 anneal inh	MLL AF4-AF9 inh	CASP6 VEID inh	rRNA inh HTS	RAD52 DNA ctr
CCN1CCN(Cc2ccc(NC(=O)c3ccc(C)c(NC(=O)C(=O)c4c[nH]c5ccccc45)c3)cc2C(F)(F)F)CC1	nt	98.5*!	15.4	-9.1	-21.8	i
Cc1ccc(S(=O)(=O)N2[C@@H](c3ccccc3)C(C(=O)O)=CC[C@H]2c2cccs2)cc1	nt	-4.2	-2.4	0.2	-35.8	nt
CCc1ccc(OCCNc2cc(N3CCNC(C)C3)ccc2[N+](=O)[O-])cc1 (centres undefined)	5.6	10.9	36.6*	-8.0	-60.2	i
CC(C)NC(=O)N(C)C[C@@H]1Oc2ncccc2C(=O)N(C)C[C@@H]1C	nt	nt	nt	nt	1.1	nt
CCNC(=O)C[C@@H]1CC[C@H]2[C@@H](COC[C@@H](O)CN2C(=O)Nc2c(C)noc2C)O1	nt	-4.6	-2.5	-0.4	5.5	nt
CN(C)CCNC(=O)c1cc2c(s1)-c1ccc(Cl)cc1SC2	32.2	81.2*	?	-89.8	-59.0	?
COc1ccc(C(CC(=O)c2ccc(C)cc2)Sc2ccccc2N)cc1 (centres undefined)	0.4	-15.0	?	nt	0.8	nt
NCCCC[C@H]1CN=C(N)N1CCC12CC3CC(CC(C3)C1)C2	nt	56.5*	5.0	-32.9	8.7	i
OCCNCc1ccc(OCc2ccc(Cl)cc2Cl)cc1	4.7	12.7	-0.4	-7.2	-18.9	nt
O=C(Nc1cccc(Br)c1)c1ccc(CN2CCc3ccccc3C2)cc1	-2.1	-14.8	0.4	4.6	2.6	nt
O=C1C(CSCc2ccccc2)NC(=S)N1c1ccccc1 (centres undefined)	5.3	56.0*	-2.6	-6.4	nt	i
Cc1ccc2cc(C#N)c(NCCNC(=S)NCCCN(C)C)nc2c1C	8.0	100.4*	6.2	-67.7	5.1	i
C[C@H]1CN([C@@H](C)CO)S(=O)(=O)c2ccc(C#CC3(O)CCCC3)cc2O[C@@H]1CN(C)C(=O)Nc1ccccc1	nt	-20.7	-9.5	2.0	1.5	nt
CC1(C)Cc2c(c(N3CCCC3)nc3sc4c(N5CCN(CCO)CC5)ncnc4c23)CO1	14.2	57.8*	2.1	4.6	-21.0	i
COC(=O)N/N=C/c1cccs1	-0.8	-15.0	0.0	0.7	13.4	nt
CN1CCN(CCCNCc2cn(CCC#N)c3ccccc23)CC1	5.8	63.1*	25.0*	-205.2	15.7	i
CC(C)(C)N(Cc1ccccc1)C(=O)COC(=O)Cn1[nH]c(=O)c2ccccc2c1=O	-0.3	-5.2	-4.4	1.6	-4.0	nt
CN(C)CCCN=c1cc(-c2ccccc2)oc2ccc(Cl)cc12	17.3	80.3*	10.0	-26.8	-49.7	27.5µM*
CCC(C)[C@H](N)c1cn([C@@H](Cc2ccc(O)cc2)C(=O)N2CCNCC2)nn1 (some centres undefined)	nt	4.1	nt	-6.8	2.0	nt
